From PubChem BioAssay (NCATS)
Records with an inconclusive call do not appear. Values without a mark were called inactive. Active and inactive are the calls of the source. Unless noted, calls come from the whole dose curve.

System: not listed separately
Assay: qHTS for Inhibitors of the Functional Ribonucleoprotein Complex (vRNP) of Lymphocytic Choriomeningitis Arenaviruses (LCMV): Viability assay - alamar blue signal for LCMV Primary Screen (AID 1347085; calls by dose curve; tested in HEK293 reporter line; note: nearly all actives have a fitted effect of over 80% in size)
Conditions: alamar blue viability counter-screen, LCMV vRNP screen cells; series mostly up to 57.5 µM; activity change, negative = lower viability: at the top concentration
% is set by controls: 0 for no effect and ±100 for the full control effect; potency is the fitted concentration of half-maximal effect.

| Structure (SMILES) | activity change, negative = lower viability | Potency |
| --- | --- | --- |
| CCCCCC(O)c1cccc(OCc2ccc3ccccc3n2)c1 (stereo unspecified) | 23.4% |  |
| Nc1ncnc2c1nc(Br)n2C1OC2COP(=O)(O)O[C@@H]2C1O (stereo partly specified) | -28.9% |  |
| O=C(Nc1ccccc1)c1cc([N+](=O)[O-])ccc1Cl | -24.4% |  |
| Nc1nc(Cl)nc2c1ncn2[C@@H]1O[C@H](COP(=O)(O)OP(=O)(O)OP(=O)(O)O)[C@@H](O)[C@H]1O | 2.64% |  |
| NC(=Nc1ccccc1)NC(=O)c1nc(Cl)c(N)nc1N | -29.4% |  |
| Cc1ccc(S(=O)(=O)N[C@@H](Cc2ccccc2)C(=O)CCl)cc1 |  | inactive |
| C[C@H](NC(=O)c1sccc1OCc1ccc(Cl)cc1)c1ccccc1 | 7.21% |  |
| CC(N)(Cc1ccc(O)c(O)c1)C(=O)O (stereo unspecified) | -33.8% |  |
| NC(=O)c1cccc2[nH]c(-c3ccc([C@H]4CCCN4)cc3F)nc12 | -29.6% |  |
| Nc1ncnc2c1c(-c1cccc(OCc3ccccc3)c1)cn2C1CC(CN2CCCC2)C1 (stereo unspecified) |  | 27.3 µM (active) |
| N#CC(c1ccnc(NCCc2cccnc2)n1)c1nc2ccccc2s1 (stereo unspecified) |  | 15.3 µM (active) |
| O=C(O)Cc1ccc(O)c(O)c1 | -35.1% |  |
| CCCC(=O)NCCc1c2n(c3ccc(OC)cc13)CCCc1ccccc1-2 | -1.98% |  |
| N[C@H](CSC(c1ccccc1)(c1ccccc1)c1ccccc1)C(=O)O | -86.2% |  |
| COc1cc2nccc(Oc3ccc(NC(=O)NC4CC4)c(Cl)c3)c2cc1C(N)=O |  | 19.3 µM (active) |
| O=C1OC(=O)C2C3CCC(O3)C12 (stereo unspecified) |  | 12.6 µM (active) |
| Fc1ccc(CNc2ncnc3ccc(F)cc23)cc1 | -7.18% |  |
| CC(N[C@H]1CCCC[C@H]1NC(=O)c1ccc(Cl)cc1)c1cccc2ccccc12 (stereo partly specified) |  | 3.43 µM (active) |
| Nc1nc(NCCNc2ncc(-n3ccnc3)c(-c3ccc(Cl)cc3Cl)n2)ccc1[N+](=O)[O-] |  | 15.3 µM (active) |
| O=c1c(-c2ccc(O)cc2)coc2cc(O)ccc12 |  | inactive |
| COc1cc2ncnc(Nc3cccc(Cl)c3)c2cc1OC | -20.2% |  |
| Cn1c(=O)c(Oc2ccc(F)cc2F)cc2cnc(NC3CCOCC3)nc21 | -3.14% |  |
| CC(C)NC[C@@H](O)c1ccc(O)c(O)c1 | -23.2% |  |
| OCc1ccc(-c2nn(Cc3ccccc3)c3ccccc23)o1 | -35.4% |  |

Molecular target: Nucleoprotein (Lymphocytic choriomeningitis virus (strain Armstrong)) (UniProt P09992)
Assay: qHTS for Inhibitors of the Functional Ribonucleoprotein Complex (vRNP) of Lymphocytic Choriomeningitis Arenaviruses (LCMV): LCMV Primary Screen - GLuc reporter signal (AID 1347086); note: nearly all actives have a fitted effect of over 70% in size
Conditions: LCMV minigenome vRNP cell assay, Gaussia luciferase reporter; series mostly up to 57.5 µM; activity change, negative = inhibition: at the top concentration

Chain of Nucleoprotein (Lymphocytic choriomeningitis virus (strain Armstrong)) (P09992 whole entry, looked up): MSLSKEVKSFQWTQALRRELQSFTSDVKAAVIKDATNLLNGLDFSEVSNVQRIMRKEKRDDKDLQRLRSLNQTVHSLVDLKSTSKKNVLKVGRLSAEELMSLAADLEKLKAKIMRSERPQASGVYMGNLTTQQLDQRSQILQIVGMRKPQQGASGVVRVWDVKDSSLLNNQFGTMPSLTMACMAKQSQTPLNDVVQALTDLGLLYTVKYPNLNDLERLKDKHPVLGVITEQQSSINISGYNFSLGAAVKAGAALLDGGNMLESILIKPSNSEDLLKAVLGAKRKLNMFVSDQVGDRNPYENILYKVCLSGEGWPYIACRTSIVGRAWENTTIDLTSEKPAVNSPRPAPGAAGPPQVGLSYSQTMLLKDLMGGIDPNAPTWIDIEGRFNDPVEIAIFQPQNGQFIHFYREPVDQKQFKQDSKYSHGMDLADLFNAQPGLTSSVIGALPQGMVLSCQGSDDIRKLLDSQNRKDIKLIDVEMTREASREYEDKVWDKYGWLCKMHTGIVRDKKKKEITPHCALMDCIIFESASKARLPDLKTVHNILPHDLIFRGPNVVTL

| Structure (SMILES) | activity change, negative = inhibition | Potency |
| --- | --- | --- |
| CCCCCC(O)c1cccc(OCc2ccc3ccccc3n2)c1 (stereo unspecified) | 11.6% |  |
| Nc1ncnc2c1nc(Br)n2C1OC2COP(=O)(O)O[C@@H]2C1O (stereo partly specified) | -6.81% |  |
| COc1ccc(NC(=O)/C=C/c2ccc(Cl)cc2)cc1 | -28.8% |  |
| CC(C)(C)NC(=O)Nc1cccc(Nc2ncc(F)c(NC(C)(C)CO)n2)c1 | -28.8% |  |
| COc1ccc(CN2CCc3cc(OC)c(OC)cc3C2)cc1O | -45.8% |  |
| CC(=O)O[C@@]12CO[C@@H]1C[C@H](O)[C@@]1(C)C(=O)[C@H](O)C3=C(C)[C@@H](OC(=O)[C@H](O)[C@@H](NC(=O)c4ccccc4)c4ccccc4)C[C@@](O)([C@@H](OC(=O)c4ccccc4)C12)C3(C)C (stereo partly specified) | -39.4% |  |
| Nc1nc(Cl)nc2c1ncn2[C@@H]1O[C@H](COP(=O)(O)OP(=O)(O)OP(=O)(O)O)[C@@H](O)[C@H]1O | 41.6% |  |
| CN1CCc2c(n(Cc3ccc(C(=O)NO)cc3)c3ccccc23)C1 | -57.1% |  |
| NC(=Nc1ccccc1)NC(=O)c1nc(Cl)c(N)nc1N | -6.96% |  |
| Cc1ccc(S(=O)(=O)N[C@@H](Cc2ccccc2)C(=O)CCl)cc1 |  | inactive |
| CC(N)(Cc1ccc(O)c(O)c1)C(=O)O (stereo unspecified) | -34.5% |  |
| NC(=O)c1cccc2[nH]c(-c3ccc([C@H]4CCCN4)cc3F)nc12 | 23.4% |  |
| O=C1CSC(=O)N1C(CCc1ccncc1)COc1ccc(-c2cccc([N+](=O)[O-])c2)cc1 (stereo unspecified) |  | 7.69 µM (active) |
| CC1(C)Oc2cc3oc(-c4cc(O)cc(O)c4)cc3cc2CC1O (stereo unspecified) | -25.3% |  |
| C=C1C(=CC=C2CCC[C@]3(C)[C@@H]([C@H](C)CCCC(C)(C)O)CC[C@@H]23)C[C@@H](O)C[C@@H]1O | 8.79% |  |
| O=C(O)Cc1ccc(O)c(O)c1 | -19.1% |  |
| N[C@H](CSC(c1ccccc1)(c1ccccc1)c1ccccc1)C(=O)O | -69.8% |  |
| COc1c2ccoc2c(OCC=C(C)C)c2oc(=O)ccc12 | 12.4% |  |
| CN1CCCN(C(=O)c2cccc(-c3ccc(C=C4C(=O)Nc5ccc(Cl)cc54)o3)c2)CC1 | -17.1% |  |
| O=C1NCc2c1c1c3ccccc3[nH]c1c1[nH]c3ccccc3c21 | -26.8% |  |
| Fc1ccc(CNc2ncnc3ccc(F)cc23)cc1 |  | 24.3 µM (active) |
| CC(N[C@H]1CCCC[C@H]1NC(=O)c1ccc(Cl)cc1)c1cccc2ccccc12 (stereo partly specified) |  | 4.85 µM (active) |
